PubChem BioAssay (EPA / NIEHS)
Results filed as inconclusive are left out. Some compounds were tested as several samples or in several runs, with calls that do not always agree. The source made the active and inactive calls. The calls were made as follows, unless noted: active = hit-call score of the fitted dose curve at least 0.9, where 1 is the maximum; inactive = score below 0.9.

Key:
[1] = target: Myc proto-oncogene protein (Homo sapiens) (UniProt P01106); test: ATG_Myc_CIS: Attagene CIS-FACTORIAL HepG2 Assay for human Myelocytomatosis (Myc) Proto-Oncogene Transcription Factor (AID 2282990); conditions: HepG2, Attagene cis-reporter transcription factor activity; actives raise or lower the signal
Chain of Myc proto-oncogene protein (Homo sapiens) (P01106 whole entry, looked up, the tested form may be a part): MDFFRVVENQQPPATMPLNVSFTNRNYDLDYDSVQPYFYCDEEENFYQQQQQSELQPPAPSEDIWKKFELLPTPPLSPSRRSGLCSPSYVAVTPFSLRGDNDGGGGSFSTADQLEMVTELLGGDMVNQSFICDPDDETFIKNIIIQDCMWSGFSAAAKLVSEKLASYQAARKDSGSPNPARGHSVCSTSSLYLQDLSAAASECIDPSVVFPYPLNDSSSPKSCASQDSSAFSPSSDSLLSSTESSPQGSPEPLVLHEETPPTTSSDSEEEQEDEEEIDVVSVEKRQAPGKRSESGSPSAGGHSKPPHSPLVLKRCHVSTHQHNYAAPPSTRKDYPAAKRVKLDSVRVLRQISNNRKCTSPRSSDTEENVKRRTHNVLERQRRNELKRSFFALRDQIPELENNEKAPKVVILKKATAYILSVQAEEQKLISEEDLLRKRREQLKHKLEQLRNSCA
Method in brief: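 Fluorescence intensity of reporter-specific cDNA fragments, separated by capillary electrophoresis, gives the signal. Transfected HepG2 cells carrying cis-promoter reporter constructs are incubated with compound for 24 h; DMSO serves as baseline.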

[2] = ATG_NF_kB_CIS: Attagene CIS-FACTORIAL HepG2 Assay for human Nuclear Factor Kappa B (NF-kB) (AID 2282991); conditions: HepG2 Attagene cis-factorial NF-kB reporter mRNA; actives raise or lower the signal
Method in brief: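 Transient MRTU transfection of human HepG2 liver cells → 24 h chemical exposure → total RNA, oligo(dT) RT → PCR, 6-FAM primer extension, HpaI digest 2 h 37 C → CE fragment analysis. Bidirectional fitting, DMSO negative control.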

[3] = ATG_NRF2_ARE_CIS: Attagene CIS-FACTORIAL HepG2 Assay for human Nuclear Factor Erythroid 2 Related Factor 2 (NFR2) response to Antioxidant Response Elements (ARE) (AID 2282992); conditions: HepG2 Attagene ARE/NRF2 reporter, transcription factor activity; actives raise or lower the signal;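 as to AC50: reporter mRNA level measured by RT-PCR and capillary electrophoresis fluorescence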
Method in brief: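 Cis-factorial assay: transfected HepG2 reporter library, 24 h dosing, mRNA readout via RT-PCR/CE; DMSO-referenced bidirectional analysis.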

[4] = ATG_Oct_MLP_CIS: Attagene CIS-FACTORIAL HepG2 Assay for human Octamer-Binding Transcription Factor (Oct) (AID 2282993); conditions: HepG2 Attagene cis-factorial Oct reporter, mRNA; actives raise or lower the signal
Method in brief: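 Transfected HepG2 cells, 24 h treatment. Reporter mRNA quantified by RT-PCR–capillary electrophoresis; bidirectional fitting against DMSO.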

[5] = target: Cellular tumor antigen p53 (Homo sapiens) (UniProt P04637); test: ATG_p53_CIS: Attagene CIS-FACTORIAL HepG2 Assay for human p53 Transcription Factor (AID 2282994); conditions: HepG2 p53 cis-element reporter, Attagene mRNA; actives raise or lower the signal
Chain of Cellular tumor antigen p53 (Homo sapiens) (P04637 whole entry, looked up): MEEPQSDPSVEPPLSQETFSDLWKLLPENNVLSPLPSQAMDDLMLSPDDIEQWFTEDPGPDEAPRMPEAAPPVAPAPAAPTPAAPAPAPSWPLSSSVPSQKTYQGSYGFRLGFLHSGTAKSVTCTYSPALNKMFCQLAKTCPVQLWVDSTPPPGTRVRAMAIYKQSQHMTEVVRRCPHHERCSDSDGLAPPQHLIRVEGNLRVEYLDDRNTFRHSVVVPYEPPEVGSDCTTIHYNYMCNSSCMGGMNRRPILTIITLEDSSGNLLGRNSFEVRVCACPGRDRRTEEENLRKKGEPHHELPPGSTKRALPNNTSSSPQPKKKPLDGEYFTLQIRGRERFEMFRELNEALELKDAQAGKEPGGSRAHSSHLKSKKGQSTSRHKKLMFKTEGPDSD
Method in brief: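 Using HepG2 hepatoma cells carrying cis-acting multiplexed reporters, mRNA induction is detected after a 24 h exposure. Gain- and loss-of-signal responses are fitted relative to DMSO-treated cells.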

[6] = BSK_3C_TissueFactor: BioMAP Diversity Plus: 3C Assay for Tissue Factor Biomarker Activity (AID 2282997); conditions: BioMAP 3C HUVEC, tissue factor biomarker readout; actives raise or lower the signal
Method in brief: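 Endothelial monolayers (human umbilical vein, primary) are dosed, incubated 24 h, and assayed for Tissue Factor by ELISA; DMSO serves as negative control for bidirectional fitting.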

[7] = BSK_3C_uPAR: BioMAP Diversity Plus: 3C Assay for Urokinase-type plasminogen activator receptor (uPAR) Biomarker Activity (AID 2282998); conditions: BioMAP 3C HUVEC, uPAR biomarker ELISA; actives raise or lower the signal
Method in brief: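 Readout: ELISA for surface uPAR. System: human umbilical vein endothelial primary cells, 24 h after chemical exposure. Analysis: bidirectional fit, DMSO baseline.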

[8] = BSK_3C_VCAM1: BioMAP Diversity Plus: 3C Assay for Vascular cell adhesion molecule 1 (VCAM1) Biomarker Activity (AID 2282999); conditions: BioMAP 3C HUVEC, VCAM1 ELISA, cytokine-stimulated; actives raise or lower the signal
Method in brief: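 Human umbilical vein endothelial cells (3C system), biomarker read by ELISA 24 h after dosing; bidirectional fit against DMSO baseline. Cytotoxicity tracked by SRB total-protein staining in parallel cultures at biomarker time.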

[9] = BSK_4H_Eotaxin3: BioMAP Diversity Plus: 4H Assay for Eotaxin 3 Biomarker Activity (AID 2283000); conditions: primary human endothelial cells (HUVEC); actives raise or lower the signal
Method in brief: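 ELISA quantitation of CCL26 (Eotaxin-3) protein from chemically dosed human vascular endothelial cells at 24 h; increases and decreases both scored relative to DMSO-treated baseline.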

[10] = target: human Peroxisome Proliferator-activated Receptor alpha (PPARa), PPARA (gene 5465) (UniProt Q07869); test: ATG_PPARa_TRANS: Attagene TRANS-FACTORIAL HepG2 Assay for human Peroxisome Proliferator-activated Receptor alpha (PPARa) (AID 2283001; active = hit-call score of the fitted dose curve at least 0.9, where 1 is the maximum;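 as to AC50: potency for gain of reporter signal over DMSO so agonist or activator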)
Chain of human Peroxisome Proliferator-activated Receptor alpha (PPARa), PPARA (gene 5465) (Q07869 whole entry, looked up, the tested form may be a part): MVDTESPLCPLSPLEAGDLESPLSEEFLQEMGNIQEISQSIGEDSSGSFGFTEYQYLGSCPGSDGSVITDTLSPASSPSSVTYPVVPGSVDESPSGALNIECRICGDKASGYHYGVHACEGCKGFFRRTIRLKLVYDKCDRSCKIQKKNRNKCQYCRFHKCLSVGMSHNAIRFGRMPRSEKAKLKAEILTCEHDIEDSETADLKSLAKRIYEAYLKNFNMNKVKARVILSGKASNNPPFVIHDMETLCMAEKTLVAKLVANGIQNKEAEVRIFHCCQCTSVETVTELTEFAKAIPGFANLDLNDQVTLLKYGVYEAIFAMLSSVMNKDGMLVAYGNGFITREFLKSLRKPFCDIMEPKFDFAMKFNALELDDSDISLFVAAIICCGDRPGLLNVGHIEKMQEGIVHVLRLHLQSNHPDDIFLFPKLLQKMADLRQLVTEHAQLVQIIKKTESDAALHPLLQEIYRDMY
Method in brief: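 Measures transcriptional activity of an exogenous chimeric PPARa-Gal4 protein in transiently transfected HepG2 cells after 24 h dosing. Reporter mRNA quantified via RT-PCR and capillary electrophoresis; DMSO served as negative control.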

Measured: AC50

NCCOCCOCCN
inactive: all assays above

CCOCCOCCO
inactive: all assays above

N[C@@H](Cc1c[nH]c2ccccc12)C(=O)O
not listed: [5]
inactive: all other assays above

O=NO
not listed: [5]
inactive: all other assays above

NC=O
not listed: [5]
inactive: all other assays above

CCCCCCCC(=O)OC
inactive: all assays above

CC(=O)CC(c1ccccc1)c1c(O)c2ccccc2oc1=O (stereo unspecified)
active: [3] 27 µM
inactive: [1] | [3] | [4] | [6] | [7] | [8] | [9] | [10]

C/C=C/c1ccc(OC)cc1
not listed: [5]
inactive: all other assays above

CCCCOC(=O)CCCCC(=O)OCCCC
not listed: [5]
inactive: all other assays above

Cc1occc(=O)c1O
not listed: [5]
inactive: all other assays above

CSc1ccc(Oc2ccc(S(N)(=O)=O)cc2CN(C)C)cc1C
active: [4] 33 µM
not listed: [5] | [10]
inactive: all other assays above

CC(C)c1cccc(C(C)C)c1
not listed: [5] | [10]
inactive: all other assays above

Cn1cnc2c1c(=O)[nH]c(=O)n2C
not listed: [5] | [10]
inactive: all other assays above

CC(C)OC(=O)C(C)(C)Oc1ccc(C(=O)c2ccc(Cl)cc2)cc1
active: [3] 25 µM | [4] 19.8 µM | [7] 30.6 µM | [9] 32.4 µM
inactive: [1] | [2] | [6] | [8]

CCCCCCC(CCCCCCCCCCC(=O)OCC(COC(C)=O)OC(C)=O)OC(C)=O (stereo unspecified)
active: [10] 13.8 µM
inactive: all other assays above

O=C(O)c1cccnc1
not listed: [5]
inactive: all other assays above

Cc1ccc(-c2cc(C(F)(F)F)nn2-c2ccc(S(N)(=O)=O)cc2)cc1
active: [3] 5.72 µM | [6] 31.7 µM | [7] 24.6 µM | [8] 33.9 µM | [9] 31 µM
inactive: [1] | [2] | [4]

CCc1cc(C2=C(C(=O)O)N(c3ccccc3C(F)(F)F)S(=O)(=O)c3ccccc32)cc2c1OCO2
active: [3] 66.8 µM | [4] 61 µM | [7] 33.7 µM
not listed: [2] | [10]
inactive: all other assays above

CCc1nc(N)nc(N)c1-c1ccc(Cl)cc1
active: [1] 166 µM | [3] 2.15 µM | [4] 138 µM | [5] 30.3 µM
not listed: [2]
inactive: all other assays above

OCC(O)CO
inactive: [6] | [7] | [8] | [9]

Cc1cn([C@H]2C=C[C@@H](CO)O2)c(=O)[nH]c1=O
not listed: [2] | [5] | [10]
inactive: all other assays above

CCCC[C@H]1CN(CC2CCOCC2)C(=O)OC12CCN(C1(C)CCN(C(=O)c3c(C)ncnc3C)CC1)CC2
not listed: [2]
inactive: all other assays above

C/C=C/C=C/C(=O)O
not listed: [2] | [5] | [10]
inactive: all other assays above

O=C(Oc1ccccc1)c1cccc(C(=O)Oc2ccccc2)c1
not listed: [2] | [5]
inactive: all other assays above

Nc1nc(=S)c2[nH]cnc2[nH]1
active: [3] 2.69 µM | [4] 35.5 µM
not listed: [2] | [5]
inactive: all other assays above

CCCCCCCCCC[N+](C)(C)[O-]
not listed: [2] | [10]
inactive: all other assays above

O=C(O)CC(O)(CC(=O)O)C(=O)O
inactive: [6] | [7] | [8] | [9]

S=c1[nH]c2ccccc2s1
active: [3] 54.9 µM | [4] 100 µM
not listed: [2]
inactive: all other assays above

CC(N)=O
not listed: [2] | [5]
inactive: all other assays above

CCCCCCCCCCCCCCOS(=O)(=O)O
active: [10] 5.1 µM
not listed: [2]
inactive: all other assays above

CC(=O)O
not listed: [2] | [5]
inactive: all other assays above

COC(=O)[C@H]1[C@H]2C[C@@H]3c4[nH]c5cc(OC)ccc5c4CCN3C[C@H]2C[C@@H](OC(=O)c2cc(OC)c(OC)c(OC)c2)[C@@H]1OC
inactive: [1] | [4] | [10]
active: [3] 45.5 µM | [5] 22.9 µM | [6] 10.4 µM | [7] 23.2 µM | [8] 11.4 µM | [9] 25.7 µM

O=C1O[C@H]([C@H](O)CO)C(O)=C1O
not listed: [2] | [10]
inactive: all other assays above

CN(C)C(=O)NC1(c2ccccc2)CCN(CC[C@@]2(c3ccc(F)c(F)c3)CN(C(=O)c3ccccc3)CCO2)CC1
active: [3] 40.8 µM | [4] 100 µM | [5] 100 µM
not listed: [2] | [10]
inactive: all other assays above

O=C1NC(=O)C(c2ccccc2)(c2ccccc2)N1
not listed: [2] | [5] | [10]
inactive: all other assays above

Oc1ccccc1O
active: [3] 13.1 µM | [4] 31.1 µM | [6] 2.96 µM | [8] 2.17 µM
not listed: [2]
inactive: all other assays above

O=C(NS(=O)(=O)/C=C/c1cccs1)c1ccc(F)cc1Br
active: [3] 44.7 µM
not listed: [2] | [5] | [10]
inactive: all other assays above

O=C1c2c(O)cccc2Cc2cccc(O)c21
active: [6] 5.39 µM
not listed: [2]
inactive: all other assays above

CC(C)c1cccc(C(C)C)c1NC(=O)NS(=O)(=O)c1cc(C(C)(C)O)co1
not listed: [2]
inactive: all other assays above

CC(C)(C)c1ccccc1
not listed: [2]
inactive: all other assays above

NC1CCCCC1
not listed: [2] | [5]
inactive: all other assays above

NC(=Nc1ccccc1)Nc1ccccc1
active: [3] 5.38 µM | [4] 43.9 µM | [5] 6.23 µM | [9] 6.06 µM
not listed: [2]
inactive: all other assays above

CC(C)NCC(O)c1ccc(O)c(O)c1 (stereo unspecified)
not listed: [2] | [5] | [10]
inactive: all other assays above

CC(C)(O)c1ccc(CNC(=O)c2cccnc2Oc2ccc(F)cc2)cc1
active: [3] 40.7 µM
not listed: [2]
inactive: all other assays above

CC(COCC(C)OC(=O)c1ccccc1)OC(=O)c1ccccc1 (stereo unspecified)
not listed: [2] | [5]
inactive: all other assays above

COc1ccc(C(=O)Nc2nc3ccccc3c(NCc3ccccc3)c2C#N)cc1
active: [3] 0.952 µM | [4] 7.37 µM
not listed: [2]
inactive: all other assays above

O=Cc1ccccc1C=O
not listed: [2] | [5]
inactive: all other assays above
